Data published in PubChem BioAssay (NCI).
Values joined by “and” are separate entries in the source; they are usually repeats but may differ in a detail not shown here. Equal values may be shown once. The panel holds about 79,000 compounds, 15% with a hit somewhere; the sample as a whole holds those more often. Active and inactive are the calls of the source. No stated cut-off is given here; in the data, active means growth inhibition above about 70%; inactive means the rest.

What was measured:
[1] = NCI Yeast Anticancer Drug Screen. Data for the rad50 strain (AID 155);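 further: 0% = growth of vehicle-only cultures of the same strain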; details: S. cerevisiae rad50 strain growth inhibition, stronger effect = higher value
Procedure, shortened: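 Genetically altered yeast (DNA repair pathway); compound treatment; growth inhibition vs vehicle ctrl.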

[2] = NCI Yeast Anticancer Drug Screen. Data for the mec2-1 strain (AID 157); details: S. cerevisiae mec2-1 strain, stronger effect = higher value
Procedure, shortened: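 mec2-1 yeast strain, carrying an alteration in DNA damage repair or cell cycle control, was exposed to compounds; growth inhibition was measured relative to vehicle-treated controls.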

[3] = NCI Yeast Anticancer Drug Screen. Data for the sgs1 mgt1 strain (AID 161);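 further: 0% = growth of cultures given vehicle only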; details: S. cerevisiae sgs1 mgt1 strain, stronger effect = higher value
Procedure, shortened: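 Percent growth inhibition was derived by comparing compound-exposed mutant yeast with vehicle-exposed cultures. The strain carries alterations in DNA damage repair.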

[4] = NCI Yeast Anticancer Drug Screen. Data for the cln2 rad14 strain (AID 165);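 further: 0% = growth equal to vehicle treated cultures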; details: S. cerevisiae cln2 rad14 strain, stronger effect = higher value
Procedure, shortened: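 Yeast carrying cln2 and rad14 alterations (cell cycle control and DNA damage repair) were exposed to compounds. Growth inhibition was measured against vehicle-treated controls.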

[5] = NCI Yeast Anticancer Drug Screen. Data for the bub3 strain (AID 167); details: S. cerevisiae bub3 mutant strain, stronger effect = higher value
Procedure, shortened: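 Yeast carrying a defined mutation is treated with each compound, and growth is compared with that of vehicle-exposed cells to give inhibition.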

[6] = NCI Yeast Anticancer Drug Screen. Data for the mlh1 rad18 strain (AID 175); details: S. cerevisiae mlh1 rad18 strain growth inhibition, stronger effect = higher value
Procedure, shortened: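 Growth inhibition of the yeast strain was measured after compound exposure and expressed relative to vehicle-treated controls. The strain carries defined defects in DNA damage repair.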

[7] = at 5.0 µM (retest, dose inferred, filed as 0.5)
[8] = at 50.0 µM (retest, dose inferred, filed as 5.0)

Measured: growth inhibition

CSc1nncc(=O)[nH]1.[Hg]
active: [1]; [7] 99% | [1]; [8] 99% | [1]; at 50.0 µM 99.2% | [2]; [7] 99% | [2]; [8] 99% | [2]; at 50.0 µM 99.5% | [3]; [7] 100% | [3]; [8] 99% | [3]; at 50.0 µM 99.5% | [4]; [7] 99% | [4]; [8] 99% | [4]; at 50.0 µM 99.2% | [5]; [7] 99% | [5]; [8] 99% | [5]; at 50.0 µM 99.2% | [6]; [7] 99% | [6]; [8] 99% | [6]; at 50.0 µM 99.2%

CC(=O)C(Br)C(C)=O.CC(=O)C(Br)C(C)=O.CC(=O)C(Br)C(C)=O.[Rh]
inactive: [1]; [7] 4% | [1]; [8] -2% | [2]; [7] -22% | [2]; [8] 1% | [3]; [7] -1% | [3]; [8] 0% | [4]; [7] 4% | [4]; [8] 4% | [5]; [7] 1% | [5]; [8] -7% | [6]; [7] 6% | [6]; [8] -18%
active: [1]; at 50.0 µM 99.2% | [2]; at 50.0 µM 99.6% | [3]; at 50.0 µM 99.6% | [4]; at 50.0 µM 93.7% | [5]; at 50.0 µM 99.4% | [6]; at 50.0 µM 99.2%

CCOP(=O)(OCC)Oc1cc(C)c(SC#N)c(C)c1
inactive: [1]; [7] -6% | [1]; [8] -7% | [1]; at 50.0 µM 29.6% | [2]; [7] -2% | [2]; [8] 3% | [2]; at 50.0 µM 20.6% | [3]; [7] 10% | [3]; [8] 25% | [3]; at 50.0 µM 17.1% | [4]; [7] -7% | [4]; [8] -6% | [4]; at 50.0 µM 66.3% | [5]; [7] -3% | [5]; [8] 18% | [5]; at 50.0 µM 53.7% | [6]; [7] 10% | [6]; at 50.0 µM 34%
active: [6]; [8] 76%

COC(=O)CCCCCCCCC[CH2][Hg][Cl]
active: [1]; [7] 99% | [1]; [8] 99% | [1]; at 50.0 µM 95% | [2]; [7] 100% | [2]; [8] 99% | [2]; at 50.0 µM 97.5% | [3]; [7] 99% | [3]; [8] 99% | [3]; at 50.0 µM 98% | [4]; [7] 99% | [4]; [8] 98% | [4]; at 50.0 µM 97.3% | [5]; [7] 99% | [5]; [8] 99% | [5]; at 50.0 µM 98.4% | [6]; [7] 100% | [6]; [8] 99% | [6]; at 50.0 µM 98.4%

C[CH2][Sn]([CH2]C)([O]C(C)=O)[O][Sn]([CH2]C)([CH2]C)[O]C(C)=O
inactive: [1]; [7] 23% | [1]; at 50.0 µM 64% | [2]; [7] 24% | [2]; at 50.0 µM 60.1% | [3]; [7] 15% | [4]; [7] 30% | [4]; [8] 68% | [5]; [7] 21% | [6]; [7] 26%
active: [1]; [8] 80% | [2]; [8] 91% | [3]; [8] 82% | [3]; at 50.0 µM 84.8% | [4]; at 50.0 µM 86.1% | [5]; [8] 78% | [5]; at 50.0 µM 84.3% | [6]; [8] 86% | [6]; at 50.0 µM 89.1%

CCOC(=O)C1CC12c1ccccc1-c1ccccc12 (configuration not stated)
inactive: [1]; [7] 2% | [1]; [8] 23% | [2]; [7] -6% | [2]; [8] 29% | [2]; at 50.0 µM 52.9% | [3]; [7] -23% | [3]; [8] 48% | [3]; at 50.0 µM 67.2% | [4]; [7] -6% | [4]; [8] -5% | [4]; at 50.0 µM 19.8% | [5]; [7] 1% | [5]; [8] 4% | [5]; at 50.0 µM 14.9% | [6]; [7] -1% | [6]; [8] 41% | [6]; at 50.0 µM 69.5%
active: [1]; at 50.0 µM 73.5%

Fc1cccc(C2N(Cc3ccc(N(CCCl)CCCl)cc3Cl)CCCN2Cc2ccc(N(CCCl)CCCl)cc2Cl)c1
inactive: [1]; [7] -28% | [1]; at 50.0 µM 12.7% | [2]; [7] 15% | [2]; at 50.0 µM 54.5% | [3]; [7] -3% | [3]; at 50.0 µM -18.4% | [4]; [7] -5% | [4]; at 50.0 µM -6.1% | [5]; [7] -2% | [6]; [7] 6% | [6]; at 50.0 µM 9.15%
active: [1]; [8] 92% | [2]; [8] 95% | [3]; [8] 95% | [4]; [8] 93% | [5]; [8] 92% | [5]; at 50.0 µM 83.2% | [6]; [8] 94%

O=C1c2ccccc2-c2cccc3cccc1c23
inactive: [1]; [7] 3% | [1]; [8] -52% | [1]; at 50.0 µM -13.8% and 32.1% | [2]; [7] -12% | [2]; [8] -26% | [2]; at 50.0 µM 4.65% and 0.55% | [3]; [7] -9% | [3]; [8] -40% | [3]; at 50.0 µM -14.2% and -19.6% | [4]; [7] -6% | [4]; [8] -17% | [4]; at 50.0 µM -0.75% and 63.6% | [5]; [7] -15% | [5]; [8] -88% | [5]; at 50.0 µM -2.35% and 10.1% | [6]; [7] -1% | [6]; [8] -39% | [6]; at 50.0 µM -6.8% and 24.3%

FC(F)(F)C1(C(F)(F)F)O[Te]2(OC1(C(F)(F)F)C(F)(F)F)OC(C(F)(F)F)(C(F)(F)F)C(C(F)(F)F)(C(F)(F)F)O2
inactive: [1]; [7] 10% | [1]; at 50.0 µM 63.7% | [2]; [7] 10% | [3]; [7] 23% | [4]; [7] 14% | [5]; [7] 20% | [6]; [7] 11%
active: [1]; [8] 79% | [2]; [8] 89% | [2]; at 50.0 µM 96.3% | [3]; [8] 86% | [3]; at 50.0 µM 95.5% | [4]; [8] 84% | [4]; at 50.0 µM 90.2% | [5]; [8] 96% | [5]; at 50.0 µM 89.2% | [6]; [8] 91% | [6]; at 50.0 µM 92%
